Only some compounds are listed: those with a hit (about 2.3% of all), similar ones and a draw of the others.
TGFb SMAD3 inh = inhibitors of TGF-b signaling. HepG2 CAGA-GFP TGF-b/SMAD3 reporter, GFP fluorescence, 18 h; TGF-beta stimulated, 500 pg/mL final. Potency, µM (titrated, usually from 46.1 µM), most hits filed as inhibitors. hit rate 1.2% among 410,000. AID 588855; note: nearly all actives have a fitted effect of over 65% in size
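Inhibition was scored as loss of TGF-beta-induced (500 pg/mL final, 18 hours, 37 degrees C) GFP in HEPG2 cells carrying a CAGA-GFP reporter, in DMEM with 1% FBS. Well GFP was summed per cell; Activity was normalised to unstimulated and stimulated DMSO wells, then concentration-response fitting.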
HepG2 tox-1 = HepG2 cytotoxicity, counter-screen for TGF-b inhibitors. HepG2 CAGA-GFP viability, ATP luminescence, 18 h. Potency, µM (top dose mostly 46.1 µM), usual class: cytotoxic. hit rate 0.76% among 410,000. AID 588856
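CellTiter-Glo luminescence gave cytotoxicity after 18 hours at 37 degrees C. The cells were HepG2 CAGA-GFP in 1% FBS DMEM, stimulated with 500 pg/mL TGF-beta after compound addition. %Activity was normalised to no-cell wells (complete cell-killing) and DMSO (no toxicity), and curves were fitted and classified.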
ATXN viability = cell viability loss in ATXN counter-screen; S2 cells (HEK-293 line with an ATXN2-luciferase reporter) viability, CellTiter-Fluor protease fluorescence, 24 h; Potency, µM (top dose mostly 56.7 µM), usual class: cytotoxic; hit rate 0.49% among 400,000; AID 651635; note: nearly all actives have a fitted effect of over 40% in size
ATXN2 expr inh = inhibitors of ATXN2 expression. HEK-293 ATXN2-luciferase reporter, luminescence, 24 h. Potency, µM (series often up to 57 µM), actives largely listed as inhibitors. hit rate 0.72% among 360,000; note: nearly all actives have a fitted effect of over 55% in size
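ATXN2-luciferase reporter cells (luciferase flanked by upstream and downstream ATXN2 gene portions) were treated 24 h at 37 °C with compounds at up to 57 uM. SteadyGlo luminescence gave expression; GF-AFC fluorescence gave viability.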
TGFb CAGA inh = TGF-b pathway inhibition, cherry-pick retest; shares compounds with TGFb SMAD3 inh; HepG2 CAGA-GFP TGF-b reporter, GFP fluorescence, 18 h; cells stimulated with TGF-beta, 500 pg/mL; Potency, µM (highest dose often 46.1 µM), actives largely listed as inhibitors; hit rate 63% among 1,600; AID 720534; note: nearly all actives have a fitted effect of over 65% in size
HepG2 tox-2 = counter-screen for TGF-b inhibitors: cytotoxicity in HepG2 cells. shares compounds with TGFb SMAD3 inh. HepG2 CAGA-GFP viability, ATP luminescence, 18 h; cells stimulated with TGF-beta, 500 pg/mL. Potency, µM (top dose mostly 46.1 µM), actives largely listed as inhibitors. hit rate 27% among 1,600. AID 720535; note: nearly all actives have a fitted effect of over 70% in size
CCL64 TGFb inh = orthogonal confirmation of TGF-b inhibitors in CCL64 cells. hit rate 41% among 1,600. shares compounds with TGFb SMAD3 inh. CCL64 CAGA-GFP reporter, TGF-b stimulated, GFP fluorescence, 18 h. Potency, µM (series often up to 46.1 µM), actives largely listed as inhibitors; note: nearly all actives have a fitted effect of over 65% in size
COP TGFb inh = validation of TGF-b inhibitors in HepG2 COP promoter reporter; shares compounds with TGFb SMAD3 inh; HepG2 COP-GFP TGF-b reporter, GFP fluorescence, 18 h; cells stimulated by added recombinant TGF-beta; Potency, µM (titrated, usually from 46.1 µM), most hits filed as inhibitors; hit rate 3% among 1,600; note: nearly all actives have a fitted effect of over 70% in size
A number is an active result; - = inactive; ? = inconclusive; . = no result given; [ ] = another dose, or the depositor's remark. Calls come from the whole dose curve; as a rule, active = well fitted curve in the direction sought with a large enough effect; inconclusive = small, poorly fitted or top-dose-only effect, or another doubt; inactive = no such curve, though single readings can be large; an effect the other way counts as inactive or inconclusive.

SMILES	TGFb SMAD3 inh	HepG2 tox-1	ATXN viability	ATXN2 expr inh	TGFb CAGA inh	HepG2 tox-2	CCL64 TGFb inh	COP TGFb inh
COCC(=O)Nc1cc(C(=O)N2CC3CC4CC(C3)CC2C4)c2c(c1)nc(-c1ccncc1)n2C	.	.	-	.	.	.	.	.
c1ccc(-c2nc3nonc3nc2-c2ccccc2)cc1	8.9µM	10µM	?	?	15µM	?	?	?
O=C(CCC(=O)N1CCN(S(=O)(=O)c2ccc3ccccc3c2)CC1)Nc1cc(Cl)cc(Cl)c1	7.08µM	-	-	.	?	-	-	-
COc1ccc(-c2[nH]ncc2CN2CCC(O)(c3ccc(Cl)cc3)CC2)cc1	6.31µM	-	-	-	?	?	9.2µM	-
OC(CN1C=CCc2ccccc21)c1ccc(Cl)cc1Cl (stereo not drawn)	-	-	.	.	.	.	.	.
CCC1CN(CCNC(=O)c2cc(C)nn2CC)Cc2cc(OC)ccc2O1 (stereo not drawn)	.	.	-	.	.	.	.	.
OCc1ccc(O)c2ncccc12	12.6µM	-	-	?	6.51µM	?	?	-
Fc1cccc(Cc2c(-c3ccco3)nc3c4ccccc4ccn23)c1	10µM	11.2µM	-	-	18.4µM	?	16.4µM	-
COCCNc1nc2cc(-c3ccsc3)sc2c(=O)n1C	-	-	-	-	.	.	.	.
CC(=O)Nc1cc(OC(C)=O)c2nonc2c1OC(C)=O	2.82µM	6.31µM	.	?	4.11µM	7.31µM	20.6µM	9.2µM
COc1ccc(NC(=O)Cc2ccc(Cl)c(Cl)c2)cn1	-	-	-	.	.	.	.	.
COc1cc(OC)cc(C(=O)NCCCCCCNC(=O)c2cc(OC)cc(OC)c2)c1	-	-	-	-	-	-	-	-
O=C(C#Cc1ccccc1)Nc1cccc(F)c1	3.98µM	-	?	?	2.06µM	6.51µM	5.8µM	-
O=C(Cn1ncc(Cl)c(Cl)c1=O)N1CCN(S(=O)(=O)c2ccc3ccccc3c2)CC1	3.98µM	-	.	?	2.59µM	2.59µM	5.17µM	-
COc1ccc2c(c1)C(=O)CC2	-	-	.	.	.	.	.	.
CN1CCC(=C2c3ccccc3CCc3cccnc32)CC1	.	.	-	-	.	.	.	.
CCCCNc1c(-c2ccc(OC)c(SC(C)CC)c2)nc2ccc(Cl)cn12 (stereo not drawn)	10µM	-	?	-	?	-	?	-
CCc1ccc(-c2cc(C)no2)cc1S(=O)(=O)N1CCC(C)CC1	-	-	-	-	.	.	.	.
CCOc1cc(CNCCO)cc(Br)c1OCc1ccccc1Cl	?	-	-	-	.	.	.	.
CC(C)OC(=O)c1ccc(NCc2cc(O)ccc2O)cc1	?	-	.	?	.	.	.	.
CC(C)C[C@@H](CN1CCC[C@@H]1CN1C(=S)NC[C@@H]1Cc1ccc(O)cc1)N1C[C@H](Cc2ccc(O)cc2)N(CC2CCCCCC2)C1=S	4.5µM	-	?	?	18µM	18µM	8.2µM	-
CCc1ccccc1Oc1nc(NCc2ccccc2)nc2ccsc12	11.2µM	-	-	-	23.1µM	?	16.4µM	-
O=C(O)c1ccc2c(c1Nc1ccccc1)C(=O)c1ccccc1C2=O	-	-	?	?	.	.	.	.
COc1ccccc1C(=O)OCC(=O)Nc1ccc(N2CCCCC2)cc1	-	-	.	.	.	.	.	.
Cc1nnc(SCC(=O)N/N=C/c2cn(-c3ccccc3)nc2-c2ccccc2)n1-c1ccccc1	7.1µM	-	?	-	?	-	?	-
SMILES	TGFb SMAD3 inh	HepG2 tox-1	ATXN viability	ATXN2 expr inh	TGFb CAGA inh	HepG2 tox-2	CCL64 TGFb inh	COP TGFb inh
CCOC(=O)c1c(C)[nH]c(C(=O)OCC(=O)NCCc2ccc(OCC)c(OCC)c2)c1C	?	-	-	-	?	?	-	-
CCNc1ccc(/C=C2\C=Cc3ccccc32)cc1	-	-	.	.	.	.	.	.
COc1cc(OC)cc(C(=O)N[C@H](C(=O)Nc2nc(-c3ccc(OC)c(OC)c3)cs2)C(C)C)c1	12.6µM	-	-	.	14.6µM	-	-	-
O=C(NCc1nnc(SCc2ccc(F)cc2)n1-c1ccc(F)cc1)C12CC3CC(CC(C3)C1)C2	16µM	-	-	-	?	?	?	-
Cn1c(=O)oc2cc(S(=O)(=O)N3CCCC(C(=O)NC4CCCc5ccccc54)C3)ccc21 (stereo not drawn)	0.56µM	-	?	?	?	?	-	-
CC(=O)NCCNc1nc(NCc2cccs2)nc2ccsc12	-	-	-	-	.	.	.	.
O=C(c1cc(S(=O)(=O)Nc2ccccc2F)c(Cl)cc1Cl)N1CCN(CCO)CC1	?	-	-	.	-	-	?	-
CCCN1C(=O)c2ccccc2NC1c1ccc(OC)c(COc2ccc([N+](=O)[O-])cc2)c1 (stereo not drawn)	-	-	.	.	.	.	.	.
CCN(CC)C(=O)c1ccc2nc3ccccc3nc2c1	10µM	-	-	-	?	12µM	-	-
Cc1ccccc1-c1cccc(CN2CCc3nnc(C(C)NC(=O)c4cccnc4)n3CC2)c1 (stereo not drawn)	.	.	-	.	.	.	.	.
O=C(/C=C/c1ccc(Cl)cc1)c1ccc([N+](=O)[O-])o1	3.55µM	-	11.2µM	?	2.91µM	7.31µM	2.06µM	-
CNC(=O)[C@@H]1C[C@H](NC2CCCCCCC2)CN1Cc1cccc(OC)c1OC	.	.	-	.	.	.	.	.
O=C1CCCCN1CCC(=O)N1CCOc2ccc(C(O)C3CCCCC3)cc2C1 (stereo not drawn)	.	.	-	.	.	.	.	.
CCC(C)(C)c1ccc(Oc2cccc(C(=O)O)c2)cc1	-	-	-	-	.	.	.	.
O=C(NCC1CCC2(CCN(Cc3ccccc3O)CC2)O1)C1CCCO1 (stereo not drawn)	.	.	-	.	.	.	.	.
Cc1ccc(NC(=O)Cc2cc(C(=O)O)c3ccccc3n2)c(C)c1	8.9µM	-	-	.	?	?	7.3µM	-
O=C(Cc1ccc(OCCC2CCCCC2)cc1)NO	-	-	.	.	.	.	.	.
CC(C)C[C@@H](CN1CCC[C@@H]1CN1C(=S)NC[C@@H]1Cc1ccc(O)cc1)N1C[C@H](Cc2ccc(O)cc2)N(CC2CCCCC2)C1=S	7.1µM	-	25µM	?	16µM	?	5.8µM	?
CC(C)C[C@@H](CN1CCCC1CN1C(=S)NC[C@@H]1Cc1ccccc1)N1C[C@H](Cc2ccc(O)cc2)N(CC2CCCCC2)C1=S (stereo partly drawn)	.	.	?	-	.	.	.	.
Cc1cc(S(=O)(=O)c2ccc(Cl)cc2)nc(S(=O)(=O)c2ccc(Cl)cc2)c1C#N	7.1µM	-	0.79µM	.	5.8µM	18µM	1.8µM	18µM
Cc1ccc(C)c(NS(=O)(=O)c2cc(C(=O)NCCC3=CCCCC3)ccc2C)c1	20µM	-	?	?	?	?	?	-

Screening data deposited in PubChem by National Center for Advancing Translational Sciences (NCATS).
